Several values for one entry are separate records, joined by “and”; a condition that tells them apart may be missing. Equal entries are not always repeated. In all, about 70,000 compounds went through this assay and about 400 (0.57%) were called active. No stated cut-off is given here; in the data, active means FP signal below about 40; inactive means the rest. What follows is part of a selection rich in actives, with near analogues and random picks from the rest.
These compounds were tested on RMI core complex (RMI1/RMI2) binding to FANCM MM2 peptide, human (assay: disruptors of RMI1/RMI2 association with MM2 peptide – biochemical, fluorescence polarization, human, primary screen (AID 1159607)). Settings: RMI core complex with F-MM2 peptide, at 33 µM, active compounds read low.

FP signal (polarization), inactive:
O=C(Cn1c2c(c(=O)n(C3CCCCC3)c1=O)CCC2)Nc1ccc2c(c1)OCCO2 58, O=C(Nc1ccccc1-c1nc2ccccc2s1)c1ccc(Cl)s1 60, Cn1c(SCC(=O)NCc2ccc(F)cc2)nc2cc(-c3ccccc3)sc2c1=O 104, O=C(NCCn1ncc2c(=O)n(Cc3cccc([N+](=O)[O-])c3)cnc21)C1CC(=O)N(c2ccc(F)cc2)C1 (stereo unspecified) 71, Cc1cc(NC(=O)/C=C/c2ccccc2)n(C(C)C)n1 67, COCC(=O)Nc1ccc2c(c1)C(=O)N(C)c1cc(C)ccc1O2 69, Cc1ccc2nc(N(CCN(C)C)C(=O)c3ccc(S(=O)(=O)N4CCCCCC4)cc3)sc2c1 90, CC1CCc2c(sc(NC(=O)c3cccc([N+](=O)[O-])c3)c2C#N)C1 (stereo unspecified) 48, Cc1cc(-c2nnc(NC(=O)/C=C/c3ccccc3Cl)o2)nn1C 63, CCN1CCOc2ccc(NC(=O)c3cc4ccccc4oc3=O)cc2C1=O 62, COc1ccc(OC)c(Nc2nc(CC(=O)Nc3nc4ccccc4s3)cs2)c1 66, CSc1cccc(NC(=O)C(=O)NCCN2CCN(c3ccccc3F)CC2)c1 87, O=S(=O)(NCC(c1ccsc1)N1CCOCC1)c1ccc(F)cc1F (stereo unspecified) 65, O=C(Cn1nc(-c2ccc(F)cc2)c2sc(N3CCCC3)nc2c1=O)Nc1ccc(F)cc1F 92, CCCC(=O)Nc1cc(-c2cn3nc(OC)ccc3n2)ccc1OC 70, Cc1cc(C(=O)Nc2sccc2-c2nc3ccccc3s2)on1 107, CCSc1cccc(C(=O)Nc2ccc3nc(C)sc3c2)c1 80, C(=N/NC1=NCCN1Cc1ccccc1)/c1ccc2c(c1)OCO2 51 and 48, Cc1cccc(NC(=O)Cn2c(C)cc(C)c(-c3nc(-c4ccc(F)cc4)no3)c2=O)c1C 137, Cc1nnc(SCc2ccccc2[N+](=O)[O-])s1 61, O=C(Nc1ccc([N+](=O)[O-])cc1)Nc1nc(-c2nc3ccccc3s2)cs1 65, Cc1noc(NS(=O)(=O)c2ccc(N/C=C(\C#N)c3nc4ccccc4n3C)cc2)c1C 68, COCCN1C(=O)C2N=NN(c3ccccc3)C2C1=O (stereo unspecified) 66, O=c1c2scc(-c3ccccc3)c2ncn1Cc1ccccc1 64, CC(C)c1c(O)ccc2c1CCC1[C@@](C)(CO)CCC[C@]21C (stereo partly specified) 58, COc1cn(CC(=O)Nc2cccc(F)c2)c(CN2CCN(c3ccccc3)CC2)cc1=O 54, O=C(CCn1cncn1)N1CCN(C(=O)N2CCOCC2)CC1 63, Cc1ccc(-c2nc(N3CCOCC3)sc2-c2ccc([N+](=O)[O-])cc2)cc1 74, C=CCN(CC=C)S(=O)(=O)c1ccc(C(=O)Nc2nc(-c3ccc4ccccc4c3)cs2)cc1 86, CN(C)c1ccc(CCCNC(=O)COc2ccc(Cl)cc2)cc1 69, CCc1ccccc1NC(=O)C(=O)NCCCN1CCOC(c2ccccc2)C1 (stereo unspecified) 72, O=C(CCCSc1ccc(NC(=O)C2CC2)nn1)NCc1ccccn1 67, COc1ccc(Oc2cccc(Cl)c2CNC(=O)c2ccccc2N)cc1 60, COc1ccc(-c2noc(Cn3cnc4c(nnn4Cc4cccc(F)c4)c3=O)n2)cc1 76, CCC(CC)C(=O)Nc1nnc(SCc2cc(=O)c(OC(=O)c3ccc(S(=O)(=O)N(CC)CC)cc3)co2)s1 53, CCSc1nnc(NC(=O)c2cc(=O)c(OC)co2)s1 64, Cn1nccc1-c1nnc(NC(=O)c2c(F)cccc2Cl)o1 75, O=C(/C=C/c1cccc(F)c1)c1cccs1 64, CCOC(=O)Cn1c(=NC(=O)c2ccnn2C)sc2cc(C(C)C)ccc21 69, CCn1cc(C(=O)N2CCN(Cc3cc(C)ccc3C)CC2)c2nn(-c3ccccc3)c(=O)c-2c1 64, COc1ccc(S(=O)(=O)NNC(=O)CSCc2nc(-c3ccc(Cl)cc3)cs2)cc1 78 and 65, O=C(CSc1nnc(CNC(=O)c2ccc(F)cc2)o1)Nc1ccc2c(c1)OCO2 57, Cn1nc(-c2ccc3ccccc3c2)c(=O)n(C)c1=S 50, COC(=O)c1c(NC(=O)CCS(=O)(=O)c2ccc(Cl)cc2)sc2c1CCC(C)C2 (stereo unspecified) 96, CS(=O)(=O)c1ccc(Nc2nc(C(=O)NC3CC3)cs2)cc1 62, Cc1cc(-c2nnc(NC(=O)CCCS(=O)(=O)c3ccc(F)cc3)o2)nn1C 61, O=C(COc1ccc(Cl)cc1)Nc1ccc2c(c1)C(=O)NCCO2 60, COc1ccc2nc(-c3ccc(NC(=O)c4c(F)cccc4Cl)cc3)cn2n1 122, COc1cn(CC(=O)Nc2ccc(C)cc2C)c(CSc2nnnn2C)cc1=O 52, CSc1ccc2nc(NC(=O)c3ccc(S(=O)(=O)N4CCc5ccccc5C4)cc3)sc2c1 70, CCCc1cc(=O)n(CC(=O)Nc2ccccc2F)cn1 65, O=C(N/N=C\c1ccncc1)N/N=C\c1ccncc1 54, COc1ccccc1/C=C/C(=O)NC(=S)N1CCCC1 59, Clc1ccc(-c2csc(-c3ccncc3)n2)cc1 51, CS(=O)(=O)NCC(c1ccco1)N1CCOCC1 (stereo unspecified) 57, CCOC(=O)c1oc2ccccc2c1NC(=O)c1cccc(N2C(=O)CCC2=O)c1 74, O=C(CSc1nnc2ccc(-c3cccs3)nn12)NCCc1ccccc1 54, COc1ccc2oc(-c3csc(NC(=O)C4COc5ccccc5O4)n3)cc2c1 (stereo unspecified) 66, c1ccc(-c2nc(SCc3nc4ccccc4[nH]3)oc2-c2ccccc2)cc1 64, CCOC(=O)c1c(NC(=O)c2ccc(C(=O)OC)cc2)sc2c1CCC2 75, CCn1nc(C(=O)Nc2cc(C)nn2-c2nc3ccc(OC)cc3s2)cc1C 71, C=Cc1cc2ccc(C)cc2nc1Cl 58, Cc1[nH]c(=O)[nH]c(=O)c1CCC(=O)Nc1ccc(F)c(Cl)c1 60, O=C(Cn1cc(-c2nnc(-c3ccccc3)o2)c2ccccc21)N1CCCC1 130, CC(=O)SCC(=O)Nc1sccc1C#N 66, CCCC(=O)Oc1c(Cl)cc(N(C(=O)CCC)S(=O)(=O)c2ccc(C)cc2)cc1Cl 50, Nc1cc(=O)[nH]c(SCC(=O)Nc2ccc(S(N)(=O)=O)cc2)n1 61, Cc1cc(-c2nnc(NC(=O)Cc3ccc(F)cc3)o2)n(C)n1 70, Cc1ccc(S(=O)(=O)Nc2ccc3c(c2)C(=O)NCCO3)c(C)c1 64, COc1cccc2cc(-c3cc(=O)oc4cc(OCC(=O)OC(C)(C)C)ccc34)c(=O)oc12 67, COc1cccc2cc(C(=O)Nc3ccc4nc(N5CCN(C)CC5)sc4c3)oc12 64, COCCN1CCCc2ccc(NS(=O)(=O)c3ccc(C)c(Cl)c3)cc21 78, Cc1ccc2nc(NC(=O)CSc3nnc4ccc(-c5ccccn5)nn34)sc2c1 69, O=C(C1=C(O)C(=O)N(CCCN2CCOCC2)C1c1ccco1)c1cccs1 (stereo unspecified) 57, CCOc1ccc(NC(=O)CC(NCCc2ccc(OC)cc2)C(=O)O)c([N+](=O)[O-])c1 (stereo unspecified) 51, CN(C)c1ccc(C=NS(=O)(=O)c2cccs2)cc1 57, Cc1nc(-c2ccc(S(=O)(=O)N3CCN(C(=O)c4ccco4)CC3)s2)cs1 60, COc1cccc(-n2c(=S)sc3c(=O)[nH]c(SCC(=O)Nc4ccc(C)c(F)c4)nc32)c1 48, CCCc1cc(=O)[nH]c2nnc(SCC(=O)Nc3nc4ccc(C)cc4s3)n12 47, Cc1ccc2c(c1)N(C(=O)Cn1nc3ccc(S(=O)(=O)C(C)(C)C)nn3c1=O)CCO2 64, Cc1ccc(S(=O)(=O)/C(C#N)=C/N2CCN(c3cccc(Cl)c3)CC2)cc1C 71, O=C(CSc1nnc(NC(=O)c2ccc(Br)o2)s1)Nc1cc(C(F)(F)F)ccc1Cl 64, CCOC(=O)N1CCc2c(sc(NC(=O)CSc3ccccc3)c2C(N)=O)C1 67, CCOC(=O)c1ccc(NC(=O)CSc2nnc(NC(=O)COc3ccc(Cl)cc3Cl)s2)cc1 62, Cc1c(/C=N\Nc2ccc([N+](=O)[O-])cc2)sc2ccccc12 64, C=CCc1cccc2cc(C(=O)Nc3cc(OC)c(Cl)cc3OC)c(=O)oc12 60, N/C(CS(=O)(=O)c1ccc(Cl)cc1)=N/O 56, Cc1ccccc1OCCCn1c(C2CC(=O)N(C(C)(C)C)C2)nc2ccccc21 (stereo unspecified) 69, Nc1ccc2c(c1)N(C(=O)c1ccccc1)CCC2 68, COc1ccc(-c2csc3c(=O)n(Cc4ccccc4Cl)cnc23)cc1 63, O=C(c1ccc(=O)n(Cc2cccc(F)c2)n1)N1CCN(Cc2ccccc2)CC1 59

FP signal (polarization), active:
COc1ccc(C(=O)Nc2nc(-c3ccccc3)c(C)s2)cc1 33, COc1ccc2nc(-c3ccc(OC)c(NC(=O)c4ccccc4Cl)c3)cn2n1 13, COc1ccc(-c2cc(-c3cccs3)nc3sc(C(N)=O)c(N)c23)cc1 33, O=C(Cc1csc(Nc2ccc(F)cc2)n1)NCc1ccccn1 9, COc1ccc(Cl)c2sc(NNC(=O)c3ccc(S(=O)(=O)N4CCc5ccccc5C4)cc3)nc12 11

From PubChem BioAssay AID1159607 (Small Molecule Screening Facility, UW Madison, 2016)
